Results from PubChem BioAssay (Tox21).
Where “and” joins values, the source holds several entries; their conditions need not be identical. Identical values can stand only once. Results filed as inconclusive are left out. Where a call stands in place of a potency, no number is given. Unmarked numbers belong to inactive results. Calls of active or inactive are those of the source. The call rests on the fitted dose curve; in most records, active means well fitted cell-killing curve with a large enough effect in the repeat runs; inconclusive means weak or mixed curves, or effect the other way; inactive means flat fitted curve, though single readings scatter.

What was measured:
[1] = cAMP Responsive Elements (CRE) small molecule antagonists, cell-based qHTS assay: qHTS cell viability counter screen (AID 2060913); further: nearly all actives have a fitted effect of over 40% in size
Summary of the method: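 CRE-bla HEK293T cells (2,000/well, 18 h) given compound plus NKH477 0.25 uM final for 3 h at 37C; viability counter-screen by CellTiter-Glo luminescence in same wells after 30 min.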

[2] = cAMP Responsive Elements (CRE) small molecule agonists, cell-based qHTS assay: qHTS cell viability counter screen (AID 2060914);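 further: viability read after 3 h of compound exposure; nearly all actives have a fitted effect of over 50% in size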
Summary of the method: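 Cytotoxicity counter screen multiplexed with the CRE-bla reporter assay in HEK 293T cells: 3 h compound exposure at 37 °C, followed by CellTiter-Glo luminescence measured in the same wells.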
Potency means the concentration at half of the fitted maximal effect.

Row | Structure (SMILES) | Potency [1] | Potency [2] | viability change, negative = cytotoxic [1] | activity change, negative = cytotoxicity [2]
1 | O=C(O)c1cc(O)c(O)c(O)c1 | inactive | inactive | – | –
2 | CCCNCCC | inactive | inactive | – | –
3 | Nc1nc(Cl)nc2c1ncn2[C@@H]1O[C@H](CO)[C@@H](O)[C@@H]1F | inactive | inactive | – | –
4 | O=CC1CC=CCC1 (centres undefined) | inactive | inactive | – | –
5 | C(=C/c1ccccc1)/c1ccccc1 | inactive | inactive | – | –
6 | CN(C)CCOCCN(C)C | inactive | inactive | – | –
7 | COC(=O)c1ccc(C(=O)OC)cc1 | inactive | inactive | – | –
8 | OC[C@H]1O[C@@H](O[C@@H]2[C@@H](CO)O[C@](O)(CO)[C@H]2O)[C@H](O)[C@@H](O)[C@H]1O | inactive | inactive | – | –
9 | C=C1CC[C@H]2O[C@]2(C)CC[C@@H]2[C@@H]1CC2(C)C | inactive | inactive | – | –
10 | C=CC(=O)[O-].C=CC(=O)[O-].[Zn+2] | inactive | inactive | – | –
11 | Cc1ccccc1 | inactive | inactive | – | –
12 | Cc1cc(Nc2ccc(O)cc2)ccc1N | inactive | inactive | – | –
13 | CO | inactive | inactive | – | –
14 | O=S1(=O)CC=CC1 | inactive | inactive | – | –
15 | N#Cc1cc2ccccc2c2ccccc12 | inactive | inactive | – | –
16 | Oc1ccc2ccccc2c1N=Nc1ccccc1 | inactive | inactive | – | –
17 | CC/C(=C(/CC)c1ccc(O)cc1)c1ccc(O)cc1 | inactive | inactive | – | –
18 | CCCCCCCC/C=C\CCCCCCCC(=O)NCc1ccc(O)c(OC)c1 | inactive | inactive | – | –
19 | Cc1cc(C)c(C)c(O)c1 | inactive | inactive | – | –
20 | CC1=CC(=C(c2ccc(N)cc2)c2ccc(N)cc2)C=CC1=N | – | – | -2.05% [at 8.39 µM] | -0.199% [at 8.39 µM]
21 | O=c1cc[nH]cc1 | inactive | inactive | – | –
22 | CCO[C@H](Cc1ccc(OCCc2ccc(OS(C)(=O)=O)cc2)cc1)C(=O)O | inactive | inactive | – | –
23 | Cc1nc2n(c(=O)c1CCN1CCC(c3noc4cc(F)ccc34)CC1)CCCC2 | inactive | inactive | – | –
24 | COC(=O)CCCC(=O)OC | inactive | inactive | – | –

Row | Structure (SMILES) | Potency [1] | Potency [2] | viability change, negative = cytotoxic [1] | activity change, negative = cytotoxicity [2]
25 | Cc1cc(=O)[nH]c(=O)[nH]1 | inactive | inactive | – | –
26 | O=C(O)CC(=O)O | inactive | inactive | – | –
27 | Nc1ccc(O)c(C(=O)O)c1 | inactive | inactive | – | –
28 | C=CCCCCCCCCOC(C)=O | inactive | inactive | – | –
29 | COC(OC)(C(=O)c1ccccc1)c1ccccc1 | inactive | inactive | – | –
30 | CCN(C(=O)c1cc(C)cc(OC[C@H](C)Nc2ccncc2)c1)C(C)C | inactive | inactive | – | –
31 | CC(C)(C)c1cc(CCC(=O)OCCSCCOC(=O)CCc2cc(C(C)(C)C)c(O)c(C(C)(C)C)c2)cc(C(C)(C)C)c1O | inactive | inactive | – | –
32 | NC(CSCC(=O)O)C(=O)O (centres undefined) | inactive | inactive | – | –
33 | CNC(=O)Oc1ccc2c(c1)[C@]1(C)CCN(C)[C@@H]1N2C | inactive | inactive | – | –
34 | NS(=O)(=O)c1cc2c(cc1Cl)NC(CC1CCCC1)NS2(=O)=O (centres undefined) | inactive | inactive | – | –
35 | Oc1c(Br)cc(Br)c2cccnc12 | inactive | inactive | – | –
36 | Cc1c[nH]c(=S)[nH]c1=O | inactive | inactive | – | –
37 | FC(F)(F)c1ccc(Cl)c(Cl)c1 | inactive | inactive | – | –
38 | CCOC(=O)OCC/C(SC(=O)OCC)=C(\C)N(C=O)Cc1cnc(C)nc1N | inactive | inactive | – | –
39 | Cc1cc([N+](=O)[O-])ccc1N | inactive | inactive | – | –
40 | COc1cc(C=O)ccc1O | inactive | inactive | – | –
41 | CCCCC(CC)COC(=O)CC#N (centres undefined) | inactive | inactive | – | –
42 | O=C1NCCN1CCO | inactive | inactive | – | –
43 | OC/C=C/CO | inactive | inactive | – | –
44 | OCC1CC=CCC1 (centres undefined) | inactive | inactive | – | –
45 | CC1(C)CC(OC(=O)CCCCCCCCC(=O)OC2CC(C)(C)NC(C)(C)C2)CC(C)(C)N1 | – | – | -1.62% [at 18.9 µM] | 1.68% [at 18.9 µM]
46 | Cc1ccc2c(Br)cc(Br)c(O)c2n1 | inactive | inactive | – | –
47 | CCOC(=O)CC(=O)c1cc(F)c(Cl)nc1Cl | inactive | inactive | – | –
48 | COc1ccc(C(=O)c2ccccc2O)c(O)c1 | inactive | inactive | – | –

Row | Structure (SMILES) | Potency [1] | Potency [2] | viability change, negative = cytotoxic [1] | activity change, negative = cytotoxicity [2]
49 | CC(C)CO | inactive | inactive | – | –
50 | Cc1cccc(NC(=S)N(C)C)c1 | inactive | inactive | – | –
51 | COCCOC(=O)C1=C(C)NC(C)=C(C(=O)OC(C)C)C1c1cccc([N+](=O)[O-])c1 (centres undefined) | inactive | inactive | – | –
52 | CSc1cnc(C)cn1 | inactive | inactive | – | –
53 | O=C(Nc1ncc([N+](=O)[O-])s1)c1cccs1 | 21.1 µM (active) | 11.9 µM (active) | – | –
54 | C[C@@H]1CN(CCCn2c3ccccc3c3ccccc32)C[C@H](C)N1 | inactive | inactive | – | –
55 | CCOC(N)=O | inactive | inactive | – | –
56 | COC1CCC=CO1 (centres undefined) | inactive | inactive | – | –
57 | O=C(Oc1ccccc1)c1ccc2ccccc2c1O | inactive | inactive | – | –
58 | CCC(=O)C(=O)CC | inactive | inactive | – | –
59 | c1ccccc1 | inactive | inactive | – | –
60 | CCC(C)COC(=O)CC(C)C (centres undefined) | inactive | inactive | – | –
61 | COC(=O)c1ccccc1C(=O)O | inactive | inactive | – | –
62 | CC(COc1ccccc1)NN (centres undefined) | inactive | inactive | – | –
63 | COC(=O)c1cccnc1 | inactive | inactive | – | –
64 | Cc1ncc([N+](=O)[O-])n1CCO | inactive | inactive | – | –
65 | Cc1[nH]c(=O)c(C#N)cc1-c1ccncc1 | inactive | inactive | – | –
66 | O=C(O)CCCC[C@@H]1SC[C@@H]2NC(=O)N[C@@H]21 | inactive | inactive | – | –
67 | NC(=O)C1(N2CCCCC2)CCN(CCCC(=O)c2ccc(F)cc2)CC1 | inactive | inactive | – | –
68 | N#CCCOCCOCCC#N | inactive | inactive | – | –
69 | Cc1ccccc1N=C(N)N=C(N)N | inactive | inactive | – | –
70 | CCCCCCCC[N+](CCCCCCCC)(CCCCCCCC)CCCCCCCC | 19.3 µM (active) | 30.6 µM (active) | – | –
71 | CCC(=O)C1CC(C(C)C)CC=C1C (centres undefined) | inactive | inactive | – | –
72 | COc1ccc(CCN(C)CCCC(C#N)(c2ccc(OC)c(OC)c2)C(C)C)cc1OC (centres undefined) | inactive | inactive | – | –

Row | Structure (SMILES) | Potency [1] | Potency [2] | viability change, negative = cytotoxic [1] | activity change, negative = cytotoxicity [2]
73 | CCCCCC(C)OC(=O)COc1ccc(Cl)c2cccnc12 (centres undefined) | inactive | inactive | – | –
74 | CCCCC(CC)COCC1CO1 (centres undefined) | inactive | inactive | – | –
75 | CC(=O)Nc1nnc(S(N)(=O)=O)s1 | inactive | inactive | – | –
76 | CC(C)O | inactive | inactive | – | –
77 | CCCCN1CCCC1C(=O)Nc1c(C)cc(C)cc1C (centres undefined) | inactive | inactive | – | –
78 | C[C@H]1C[C@@H]2[C@H]([C@@H](O)C[C@@]3(C)[C@H]2CC[C@]3(O)C(=O)CO)[C@@]2(C)C=CC(=O)C=C12 | inactive | inactive | – | –
79 | O=C1c2ccccc2C(=O)c2cc(S(=O)(=O)O)ccc21 | inactive | inactive | – | –
80 | CCN=c1cc2oc3cc(NCC)c(C)cc3c(-c3ccccc3C(=O)OCC)c-2cc1C | 68.3 µM (active) and 50.8 µM (active) | 68.3 µM (active) and 61.1 µM (active) | – | –
81 | CC(C)c1ccc2c(C(C)C)cc(C(C)C)c(S(=O)(=O)O)c2c1 | inactive | inactive | – | –
82 | C=CC(C)CCC=C(C)C (centres undefined) | inactive | inactive | – | –
83 | CCCC1CCC(=O)CC1 | inactive | inactive | – | –
84 | C/C=C(C)/C=C/C=C(C)C | inactive | inactive | – | –
85 | O=C(O)c1ccccc1[N+](=O)[O-] | inactive | inactive | – | –
86 | O=C(O)Cc1cc(I)c(Oc2ccc(O)c(I)c2)c(I)c1 | inactive | inactive | – | –
87 | Cc1c(N)cccc1N | inactive | inactive | – | –
88 | O=C(OCC(O)CO)c1ccccc1Nc1ccnc2cc(Cl)ccc12 (centres undefined) | inactive | inactive | – | –
89 | COc1c2occc2c(OC)c2c(=O)cc(C)oc12 | inactive | inactive | – | –
90 | NCCN1CCNCC1 | inactive | inactive | – | –
91 | CCCCNC(N)=O | inactive | inactive | – | –
92 | CCCC(=O)O[C@]1(C(=O)COC(=O)CC)CC[C@H]2[C@@H]3CCC4=CC(=O)CC[C@]4(C)[C@H]3[C@@H](O)C[C@@]21C | – | – | 9.89% [at 18.9 µM] | -7.63% [at 18.9 µM]
93 | Cc1nnc(C(=O)NC(C)(C)c2nc(C(=O)NCc3ccc(F)cc3)c(O)c(=O)n2C)o1 | inactive | inactive | – | –
94 | Nc1ccc(S(=O)(=O)Nc2ccc(Cl)nn2)cc1 | inactive | inactive | – | –
95 | Cc1ccc(N(CCO)CCO)cc1 | inactive | inactive | – | –
96 | CC(C)CCCCOC(=O)c1ccccc1C(=O)OCCCCC(C)C | inactive | inactive | – | –

Row | Structure (SMILES) | Potency [1] | Potency [2] | viability change, negative = cytotoxic [1] | activity change, negative = cytotoxicity [2]
97 | Oc1c(I)cc(I)c2cccnc12 | inactive | inactive | – | –
98 | C1COCCO1 | inactive | inactive | – | –
99 | Cc1ccc(Nc2nccc(N(C)c3ccc4c(C)n(C)nc4c3)n2)cc1S(N)(=O)=O | inactive | inactive | – | –
100 | CCCCCC(=O)CC | inactive | inactive | – | –
101 | CCCCCCCCCCCC(=O)OC[C@@H](O)[C@H]1OC[C@H](OCCO)[C@H]1OCCO | inactive | inactive | – | –
102 | Cc1cc(N)c2cc(NC(=O)Nc3ccc4nc(C)cc(N)c4c3)ccc2n1 | inactive | inactive | – | –
103 | O=C(O)c1cccc(Cl)n1 | inactive | inactive | – | –
104 | Cc1c(C(=O)c2c[nH]n(C)c2=O)ccc(S(C)(=O)=O)c1C1=NOCC1 | inactive | inactive | – | –
105 | c1ccc2cc3ccccc3cc2c1 | inactive | inactive | – | –
106 | CN(C)C(C)(C)CO | inactive | inactive | – | –
107 | CC(=O)c1cc(C)oc1C | inactive | inactive | – | –
108 | Cc1cc(CC(=O)O)c(C)n1-c1ccc(Cl)cc1 | inactive | inactive | – | –
109 | CC(C)(C)OC(=O)c1ccc(O)cc1 | inactive | inactive | – | –
110 | CC1(C)C(C=C(Cl)Cl)C1C(=O)OCc1cccc(Oc2ccccc2)c1 (centres undefined) | inactive | inactive | – | –
111 | C/C=C/c1ccc(OC)c(OC)c1 | inactive | inactive | – | –
112 | O=C(c1ccc(OCCN2CCCCC2)cc1)c1c(-c2ccc(O)cc2)sc2cc(O)ccc12 | inactive | inactive | – | –
113 | O=[N+]([O-])c1c(Cl)cc(Cl)cc1Cl | inactive | inactive | – | –
114 | C=CCCCCCCCCC(=O)OCC | inactive | inactive | – | –
115 | Nc1ccc(C(=O)OCCCOC(=O)c2ccc(N)cc2)cc1 | inactive | inactive | – | –
116 | C/C=C(\C)C(=O)OCCc1ccccc1 | inactive | inactive | – | –
117 | CCCCNc1ccc(C(=O)OCCN(C)C)cc1 | inactive | inactive | – | –
